Source: PubChem
A selection: hits, their analogues and other compounds. The true share with any hit is near 3.8%.
HT1080NT lethal: kills 2HG-producing HT-1080-NT fibrosarcoma cells; HT-1080-NT fibrosarcoma viability, CellTiter-Glo ATP luminescence, 48 h; Potency, µM (top dose mostly 46.1 µM), for the others: top-dose activity, negative = less viability, hits mostly cytotoxic; 360,000 compounds, 1.6% hits;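 further: NT is the 2HG producing partner of a matched IDH1 knockdown line; 0% = DMSO-treated cells and -100% = media-only wells without cells; nearly all actives have a fitted effect of over 55% in size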
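Viability by CellTiter-Glo luminescence after 48 h compound exposure at 37C of HT-1080-NT cells (750/well, RPMI, 5% FBS). % activity scaled between DMSO wells and medium-only wells, then curve-fitted and categorized by curve class.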
TGFb inhibitor: TGF-b pathway inhibition. HepG2 CAGA-GFP TGF-b/SMAD3 reporter, GFP fluorescence, 18 h; TGF-beta stimulated, 500 pg/mL final. Potency, µM (top dose mostly 46.1 µM), without a hit: top-dose activity, negative = inhibition, most hits filed as inhibitors. 410,000 compounds, 1.2% hits. AID 588855; further: on the % scale 0 is the no-effect control and ±100 the full control effect; nearly all actives have a fitted effect of over 65% in size
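Cell-based qHTS in HEPG2 carrying a CAGA-GFP Smad reporter; compounds added before 500 pg/mL final TGF-beta, 18 h incubation at 37 degrees C, GFP fluorescence quantified per cell by imaging cytometry.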
HepG2 tox-1: HepG2 cytotoxicity, counter-screen for TGF-b inhibitors. HepG2 CAGA-GFP viability, ATP luminescence, 18 h. Potency, µM (doses to about 46.1 µM), inactives show top-dose activity change, negative = cytotoxicity, most hits filed as cytotoxic. 410,000 compounds, 0.76% hits. AID 588856
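CellTiter-Glo luminescence gave cytotoxicity after 18 hours at 37 degrees C. The cells were HepG2 CAGA-GFP in 1% FBS DMEM, stimulated with 500 pg/mL TGF-beta after compound addition. %Activity was normalised to no-cell wells (complete cell-killing) and DMSO (no toxicity), and curves were fitted and classified.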
ATXN2 expr inh: inhibitors of ATXN2 expression. HEK-293 ATXN2-luciferase reporter, luminescence, 24 h. Potency, µM (doses to about 57 µM), without a hit: top-dose activity change, negative = inhibition, actives largely listed as inhibitors. 360,000 compounds, 0.72% hits; further: on the % scale 0 is the no-effect control and ±100 the full control effect; nearly all actives have a fitted effect of over 55% in size
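ATXN2-luciferase reporter cells (luciferase flanked by upstream and downstream ATXN2 gene portions) were treated 24 h at 37 °C with compounds at up to 57 uM. SteadyGlo luminescence gave expression; GF-AFC fluorescence gave viability.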
HT1080 IDH1KD tx: HT-1080 IDH1 knockdown cell toxicity (counter line). HT-1080 IDH1 knockdown viability, ATP luminescence, 48 h. Potency, µM (highest dose often 46.1 µM), for the others: at the highest dose activity, negative = toxicity, usual class: cytotoxic. 360,000 compounds, 2% hits;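 further: 0% = DMSO wells and -100% = cell-free medium wells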
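Cytotoxicity counter-line: IDH1KD HT-1080, 48 h, CellTiter-Glo. Curves classed by r2, magnitude and activity.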
S2 tox: cell viability loss in ATXN counter-screen. 400,000 compounds, 0.49% hits. S2 cells (HEK-293 line with an ATXN2-luciferase reporter) viability, CellTiter-Fluor protease fluorescence, 24 h. Potency, µM (series often up to 56.7 µM), hits mostly cytotoxic. AID 651635; further: nearly all actives have a fitted effect of over 40% in size
TGFb confirm: confirmation of TGF-b signaling inhibitors in HepG2 reporter cells; shares compounds with TGFb inhibitor; AID 720534; Potency, µM (series often up to 46.1 µM), without a hit: top-dose activity, negative = inhibition, usual class: inhibitors; HepG2 CAGA-GFP TGF-b reporter, GFP fluorescence, 18 h; cells stimulated with TGF-beta, 500 pg/mL; 1,600 compounds, 63% hits; further: on the % scale 0 is the no-effect control and ±100 the full control effect; nearly all actives have a fitted effect of over 65% in size
HepG2 tox-2: toxic to HepG2 cells in TGF-b counterscreen; Potency, µM (titrated, usually from 46.1 µM), without a hit: top-dose activity, negative = cytotoxicity, most hits filed as inhibitors; AID 720535; shares compounds with TGFb inhibitor; 1,600 compounds, 27% hits; HepG2 CAGA-GFP viability, ATP luminescence, 18 h; cells stimulated with TGF-beta, 500 pg/mL; further: on the % scale 0 is the no-effect control and ±100 the full control effect; nearly all actives have a fitted effect of over 70% in size
TGFb CCL64 inh: orthogonal confirmation of TGF-b inhibitors in CCL64 cells; shares compounds with TGFb inhibitor; CCL64 CAGA-GFP reporter, TGF-b stimulated, GFP fluorescence, 18 h; Potency, µM (highest dose often 46.1 µM), for the others: top-dose activity, negative = inhibition, hits mostly inhibitors; 1,600 compounds, 41% hits; AID 720536; further: nearly all actives have a fitted effect of over 65% in size
COP TGFb inh: TGF-b inhibition validated with COP promoter. shares compounds with TGFb inhibitor. HepG2 COP-GFP TGF-b reporter, GFP fluorescence, 18 h; cells stimulated by added recombinant TGF-beta. Potency, µM (titrated, usually from 46.1 µM), without a hit: top-dose activity, negative = inhibition, usual class: inhibitors. 1,600 compounds, 3% hits. AID 720537; further: nearly all actives have a fitted effect of over 70% in size
Active calls of the source: *; i = inactive; ? = inconclusive; / = not tested or not shown; ! = not active in a repeat. The call rests on the fitted dose curve; in most records, active means well fitted curve in the direction sought with a large enough effect; inconclusive means small, poorly fitted or top-dose-only effect, or another doubt; inactive means no such curve, though single readings can be large; an effect the other way counts as inactive or inconclusive. Potency means the concentration at half of the fitted maximal effect.

SMILES | HT1080NT lethal | TGFb inhibitor | HepG2 tox-1 | ATXN2 expr inh | HT1080 IDH1KD tx | S2 tox | TGFb confirm | HepG2 tox-2 | TGFb CCL64 inh | COP TGFb inh
Cc1c(Nc2ccc3nonc3c2[N+](=O)[O-])c(=O)n(-c2ccccc2)n1C | -18% | 8% | -5% | -20% | -12% | i | / | / | / | /
COc1ccc(C)c2sc(N(Cc3cccnc3)C(=O)C3CCCCC3)nc12 | / | -9% | -23% | / | / | / | / | / | / | /
CCOC(=O)c1sc2cccc(F)c2c1S(=O)(=O)Nc1ccccc1F | / | ? | -4% | -4% | / | i | / | / | / | /
COc1ccc(-c2nc3cccc(C)n3c2Nc2ccc(C)cc2)cc1 | -23% | / | / | / | -26% | / | / | / | / | /
Cc1ccc(NCCCn2cnc3c(OCc4ccccc4)ncnc32)cc1C | -21% | 18µM* | -24% | ? | -27% | ? | 6.5µM* | ? | ? | 67%
COc1cc(CNCCO)cc(Cl)c1OCc1ccccc1Cl | ? | 11µM* | -22% | -7% | ? | i | -94% | 16µM* | 29µM* | 47%
O=C1C(Cl)=C(NCc2cccnc2)C(=O)c2ccccc21 | 18µM* | 3.2µM* | 1.4µM* | ? | ? | ? | 4.6µM* | 6.5µM* | ? | 16µM*
CN(C)c1ccc(/C=C/c2ccnc3ccccc23)c(F)c1 | / | ? | -51% | / | / | / | / | / | / | /
O=C(c1cc(-c2ccccc2)n[nH]1)N1CCc2c([nH]c3ccccc23)C1c1ccccn1 (configuration not stated) | ? | 20µM* | -26% | ? | ? | ? | 15µM* | ? | ? | 20%
COC(=O)CSc1ncc2c(n1)-c1ccccc1N(Cc1ccc(Cl)cc1)S2(=O)=O | / | 5% | 1% | 4% | / | i | / | / | / | /
CCN(CC)CC(C)(C)C(=O)/C=C/c1ccc(/C=C/C(=O)C(C)(C)CN(CC)CC)cc1 | 5.8µM* | 4.5µM* | 5µM* | 4µM* | 1.6µM* | 5.6µM* | 3.3µM* | 3.3µM* | 4.6µM* | ?
CN(C(=O)COC(=O)c1cccc(Cl)c1)C1CCS(=O)(=O)C1 (configuration not stated) | -2% | 22% | -1% | / | 0% | i | / | / | / | /
Cc1onc(-c2c(F)cccc2Cl)c1C(=O)Nc1nnc(C(F)(F)F)s1 | ? | 18µM* | -26% | ? | ? | ? | 21µM* | ? | ? | 35%
Cc1ccc(NC(=O)N(Cc2cn(C)c3ccccc23)C2CCCCC2)cc1C | / | 37% | -9% | 34% | / | i | / | / | / | /
Cn1nnc2c(N3CCN(c4cccc(Cl)c4)CC3)ncnc21 | / | 2% | 1% | / | / | / | / | / | / | /
Nc1nc(N)c(S(=O)(=O)c2ccccc2)c(Nc2ccc(Br)cc2)n1 | / | ? | -36% | -11% | / | i | / | / | / | /
COC(=O)[C@H](C)NS(=O)(=O)C1CC1 | / | -7% | -1% | / | / | / | / | / | / | /
COCCNC(=O)c1oc2ccc3c(c2c1C)C(O)CC(C)(C)O3 (configuration not stated) | 14% | 7% | 7% | 20% | 20% | i | / | / | / | /
C/C(=N\NC(=O)C1COc2ccccc2O1)c1ccccn1 (configuration not stated) | ? | ? | -17% | 3.5µM* | ? | ? | 21µM* | -27% | ? | 5%
CCCCNc1c(-c2ccc(OC)c(SC(C)CC)c2)nc2ccc(Cl)cn12 (configuration not stated) | 7% | 10µM* | -6% | -20% | -5% | ? | ? | -19% | ? | -5%
NC(=O)c1cc([N+](=O)[O-])c(Cl)cc1NCc1ccncc1 | 0% | ? | 6% | -4% | 4% | ? | 18µM* | -28% | -9% | 18%
Cc1cccc2cc(CN(CC3CCCO3)C(=O)c3cccc(F)c3)c(N(C)C)nc12 (configuration not stated) | / | / | / | / | / | i | / | / | / | /
Cc1ccc2nc(-c3ccccn3)c(Nc3ccccc3C)n2c1 | 13µM* | 3.2µM* | -23% | 4.5µM*! | 13µM* | ? | 8.2µM* | ? | ? | 33%
CCOC(=O)c1ccc(NC(=O)C2=C(C)Nc3nc(SCc4ccc(Cl)cc4)nn3C2c2ccc(OC)cc2)cc1 (configuration not stated) | / | -15% | -9% | -9% | / | i | / | / | / | /
C/C(=N\NC(=O)c1ccccc1OCc1ccc(F)cc1)c1ccccn1 | ? | 11µM* | -12% | / | ? | ? | 15µM* | ? | 8.2µM* | 1%
Oc1ccc(C[C@H]2CNC(=S)N2CC2CCCN2C[C@H](Cc2ccc(O)cc2)N2C[C@H](Cc3ccccc3)N(CC3CCCCC3)C2=S)cc1 (some centres not stated) | -25% | 7.9µM* | -1% | ? | -27% | ? | 6.5µM* | ? | ? | -5%
COc1ccc(-c2nn(Cc3ccccc3)cc2C(=O)N2CCN(c3ccccn3)CC2)cc1OC | 2% | -8% | -31% | 28% | 7% | i | / | / | / | /
